# According to PubChem BioAssay (NCI):
# Compounds without any hit were thinned out: in the full panel of roughly 79,000, 15% have a hit. Unmarked numbers belong to inactive results. The source made the active and inactive calls. No stated cut-off is given here; in the data, active means growth inhibition above about 70%; inactive means the rest.
# Experiment: NCI Yeast Anticancer Drug Screen. Data for the sgs1 strain (AID 173);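 further: 0% = growth of vehicle-only control cultures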
# Conditions: S. cerevisiae sgs1 mutant, stronger effect = higher value
# Protocol: Growth inhibition of yeast strains with defined genetic alterations is measured as a screen for potential anti-cancer activity. Selected strains with alterations in DNA damage repair or cell cycle control were exposed to compounds and growth inhibition was measured relative to vehicle treated controls. The strain used in this assay is sgs1
SMILES,growth inhibition (at 1.2 µM),growth inhibition (at 3.7 µM),growth inhibition (at 11.0 µM),growth inhibition (at 33.0 µM),growth inhibition (at 100.0 µM)
O=C1C[C@H]2[C@H](c3ccc(Br)cc3)[C@H]3C(=O)c4ccccc4NC(=O)[C@@H]3[C@@]2(O)c2ccccc2N1,8%,17%,26%,44%,39%
O=[N+]([O-])c1ccc2[nH]c3c(-c4ccccc4)nccc3c2c1,-12%,0%,93% (active),97% (active),96% (active)
COc1ccc2nc(CCc3ccccc3)ccc2c1,-24%,-17%,-3%,21%,96% (active)
CCOP(=O)(OCC)/C(C#N)=C\c1cccc2ccccc12,22%,23%,43%,93% (active),99% (active)
CC1=CC(C)(C)SC(SSSC2=NC(C)=CC(C)(C)S2)=N1,-4%,-2%,0%,14%,89% (active)
CN(C)CC1=Nc2cccc3cccc(c23)N1,-1%,-5%,-5%,7%,68%
COc1cc2oc3ccccc3c(=O)c2cc1CSc1ccccc1N,1%,1%,5%,15%,20%
Nc1ccc2cc(Br)ccc2c1Br,-24%,-22%,-17%,-9%,30%
